For 14 compounds, growth results are on record in PubChem BioAssay (NCI).

This is part of a sample that, as a whole, favours compounds with a hit. Of some 83,000 tested, about 20% had one in any assay.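 Interpretation: 100, growth as untreated; towards 0, rising growth inhibition; 0, no net growth; 0 to -100, cell death. Compounds scoring below 10 were considered active.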 Values without a mark were called inactive. Activity calls are given as the source filed them.

The test system of the experiment is MDA-MB-468 breast. The experiment can be described thus: NCI-60 one-dose screen, 48 h (100 = growth as untreated, 0 = no growth, -100 = all killed). The following applies: 10 µM unless noted.
In the case of `Cc1ccc(F)c(NC(=O)Nc2ccc(-c3cccc4[nH]nc(N)c34)cc2)c1`, the growth is 15.7%.
`COC(=O)/C=C\C(=O)OC`: the growth was 112%.
On to `Brc1ccc(-c2cnc3nonc3n2)cc1`, for which the growth was 50.1%.
Turning to `COc1ccc(-c2c3c(cn2Cc2cccc(OC)c2)-c2oncc2CCC3)cc1`, the growth is 88.7%.
Regarding `CCCCOc1ccc(/C=C2/SC(N3CCCC3)=NC2=O)cc1`, the growth was 93.1%.
The same measure for `Cc1ccc(C)c2c1SC1=NNC(Oc3ccc(Cl)cc3)=C(C#N)C(=N)N12`: 118%; for `CC(C)n1cnc2c(=S)nc[nH]c21`: 104%.
Turning to `Cn1cc(-c2cnc3ccc(NC(=O)Nc4ccc(F)c(Br)c4)cc3n2)cn1`, the growth is -6.86% (active).
Regarding `CCC(=O)N1C/C(=C/c2ccc(Br)cc2)C(=O)/C(=C/c2ccc(Br)cc2)C1`, the growth is -91.5% (active).
As for `CC(C)NCCCNC1=C(Cl)C(=O)c2ccccc2C1=O`, the growth was 34.6%.
Consider `COc1ccc(C(C)=O)cc1S(=O)(=O)Nc1c(N)nc(SC)[nH]c1=O`, for which the growth is 97.6%.
Take `COc1ccc(-c2nn(-c3cccc(Cl)c3)cc2-c2cc(-c3cccs3)[nH]c(=S)n2)cc1`: the growth is 67.8%.
Consider `CC(C)(C)OC(=O)N1CCCN(CCNc2nccc(-c3c(-c4cccc(O)c4)nc4sccn34)n2)S1(=O)=O`, for which the growth was 97.3%.
The same measure for `O=C(Nc1ccc(Nc2ncccn2)cc1)NC1C=c2ccccc2=CC1` (centres undefined): 110%.
